SMILES strings stand for the structures. Out of some 320,000 compounds screened, about 2,100 (0.66%) were called active. Another 53% or so got no clear call; they are omitted. Calls come from the whole dose curve; as a rule, active = well fitted inhibition curve with a large enough effect in the signal ratio, with a control signal flat (not every such curve was filed as active); inconclusive = small, poorly fitted or top-dose-only effect, or effect the other way, or a change in a side signal; inactive = flat fitted curve, though single readings scatter; the % refers to the signal ratio. Many of the other results were omitted from the sample, so actives are more common in it than they were.
Potency is the fitted concentration of half-maximal effect.

The assay can be described thus: qHTS Assay for Lipid Storage Modulators in Drosophila S3 Cells.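 For cell number change: cells counted by Cell Tracker Red CMTPX staining in the red channel.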 For lipid storage change, negative = inhibition: % is set by controls: 0 for no effect and ±100 for the full control effect. To be noted: BODIPY lipid droplet fluorescence, 18-24 h, cells fed with added oleic acid; cell number change: measured here: cell count max response; series mostly up to 46.1 µM; lipid storage change, negative = inhibition: at the top concentration. The essentials:
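Drosophila S3 cells loaded with oleic acid (400 uM, as added) and compounds at several concentrations; lipid droplets imaged by 488-nm laser-scanning cytometry, 500–530 nm intensity and object ratio to cell channel. Percent activity normalized to 20 uM Triacsin C.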
As to `COc1ccccc1CNCc1cc(OC)c(OC)cc1OC`, the compound was classed as inactive and the cell number change is -2.42%.

On to `CC(C)[C@H](NS(=O)(=O)c1ccccc1)C(=O)OCn1nnc2ccccc2c1=O`, for which the “lipid storage change, negative = inhibition” value was -13.3% (inactive).

As for `CSc1ccc(/C=C/C(=O)c2ccc(NC(C)=O)cc2)cc1`, the outcome was inactive.

Turning to `O=C1/C(=N\S(=O)(=O)c2cccs2)C([n+]2cccc(Cc3ccccc3)c2)=C([O-])c2ccccc21`, the Potency was 20.6 µM (active) and the cell number change was -9.11%.

As for `CCCCn1nc2cc(C(=O)NCc3ccc(OC)cc3)ccc2c1OCC`, the “lipid storage change, negative = inhibition” value is -10.4% (inactive) and the cell number change was -2.9%.

As for `COc1ccccc1NC(=O)C(C)NS(=O)(=O)c1ccc(F)cc1` (configuration not stated), the “lipid storage change, negative = inhibition” value was 2.58% (inactive) and the cell number change amounted to 6.54%.

Take `Cc1ccccc1OCC(=O)OCC(=O)NC1CCCCCC1`: the cell number change is -24.2% and the outcome is “inactive [at 0.0737 µM]”.

For `COc1ccc(/C=N/NC2=NCCCCC2)cc1`, the compound was classed as inactive.

As to `Cc1cc(C)c2c(CN3CC(C)OC(C)C3)cc(=O)oc2c1C` (configuration not stated), the result was inactive and the cell number change came out at -15.5%.

Consider `NC(=O)c1c(NC(=O)c2ccc(F)cc2)sc2c1CCC2`, for which the Potency was 4.61 µM (active) and the cell number change was 5.61%.

With `CC1(c2ccccc2)CC(c2ccccc2)=Nc2ccccc2N1` (configuration not stated), the “lipid storage change, negative = inhibition” value is 2.96% (inactive) and the cell number change was determined as 1.92%.

Take `CC(C)N(C(=O)Cn1c(=O)oc2ccccc21)c1ccccc1`: the “lipid storage change, negative = inhibition” value was -14.7% (inactive) and the cell number change was 12.3%.

As for `COc1ccccc1CNC(=O)c1ccc(C)s1`, the “lipid storage change, negative = inhibition” value is 7.86% (inactive) and the cell number change is 2.24%.

Take `CCCNC(=O)c1ccc(N2CCC3(CC2)CC(c2cccc(Br)c2)=NO3)c(NC(=O)c2cccc(C)c2)c1`: the “lipid storage change, negative = inhibition” value was -10.4% (inactive) and the cell number change stood at -6.01%.

On to `CCCCN(C(=O)c1ccc(NC2CC2)c([N+](=O)[O-])c1)c1c(N)n(CCCC)c(=O)[nH]c1=O`, for which the “lipid storage change, negative = inhibition” value was 2% (inactive).

Take `CSc1nsc(SCC(=O)Nc2nncs2)n1`: the “lipid storage change, negative = inhibition” value is 1.82% (inactive) and the cell number change was 10.5%.

Regarding `COc1ccccc1-c1nc(S(=O)(=O)c2ccccc2)c(N2CCOCC2)o1`, the “lipid storage change, negative = inhibition” value was -22.5% (inactive) and the cell number change was 5.82%.

With `O=C(COC(=O)CC12CC3CC(CC(Br)(C3)C1)C2)NC(=O)NCc1ccco1`, the “lipid storage change, negative = inhibition” value was -0.115% (inactive) and the cell number change came to -9.1%.

`O=C(CCCCC(=O)NCCCc1ccccc1)NCCCc1ccccc1`: the Potency was 20.6 µM (active) and the cell number change was -16.3%.

Consider `COc1cccc(CN2CCSCC2)c1`, for which the compound was called inactive and the cell number change came out at 8.55%.

With `COC(c1ccccc1)c1nnc(CCC(=O)NCCc2ccc(Cl)cc2)o1` (configuration not stated), the Potency is 14.6 µM (active) and the cell number change is -7.97%.

In the case of `CCN(CC)C(=O)c1oc2ccc(S(=O)(=O)N3CC(C)CC(C)C3)cc2c1C` (configuration not stated), the Potency is 0.58 µM (active) and the cell number change is 13.1%.

For `COc1cccc(-c2ccc(C#N)c(SCC(=O)NCc3ccco3)n2)c1`, the compound was classed as inactive and the cell number change was 0.401%.

For `O=C(CCC(=O)c1ccccc1)NCCc1c[nH]c2ccccc12`, the “lipid storage change, negative = inhibition” value is 3.97% (inactive) and the cell number change was -0.682%.

With `O=C(CC1C(=O)NCCN1Cc1cccc(F)c1)NC1CCCCC1` (configuration not stated), the “lipid storage change, negative = inhibition” value is -0.615% (inactive) and the cell number change amounted to 13.2%.

Take `COC(=O)c1ccc(NC(=O)CSc2nc3[nH]ncc3c(=O)[nH]2)cc1`: the lipid storage change, negative = inhibition was -11.4% [at 0.0737 µM] (inactive).
